From PubChem BioAssay
An excerpt weighted towards active compounds, which were near 21% of everything screened.
Giardia FBPA inh = qHTS Assay for Inhibitors of Fructose-1,6-bisphosphate Aldolase from Giardia Lamblia | 0.71% of 290,000 active | AID 2451, 2010 | purified Giardia FBPA | Potency, µM (titrated, usually from 59.6 µM), actives largely listed as inhibitors | A8B2U2; also: nearly all actives have a fitted effect of over 55% in size
Target sequence (A8B2U2 whole entry, looked up): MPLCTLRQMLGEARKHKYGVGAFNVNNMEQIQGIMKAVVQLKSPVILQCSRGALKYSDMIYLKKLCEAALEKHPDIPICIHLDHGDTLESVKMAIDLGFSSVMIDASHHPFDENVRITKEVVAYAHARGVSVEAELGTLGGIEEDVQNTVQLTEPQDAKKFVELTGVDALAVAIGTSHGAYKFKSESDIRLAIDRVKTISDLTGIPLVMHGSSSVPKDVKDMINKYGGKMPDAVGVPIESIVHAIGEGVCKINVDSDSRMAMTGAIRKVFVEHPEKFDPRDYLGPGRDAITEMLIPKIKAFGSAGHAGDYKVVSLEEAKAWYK
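40 nM FBPA preincubated 10 min at RT with compound (up to 57.5 uM final), then substrate plus GAPDH/TPI/NAD/arsenate coupling and diaphorase/resazurin added. Fluorescence read after 20 min at RT, 525/598 nm.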
Pf growth 48h = Primary qHTS for delayed death inhibitors of the malarial parasite plastid, 48 hour incubation. P. falciparum luciferase growth in erythrocytes, 48 h. Potency, µM (highest dose often 28.7 µM), usual class: inhibitors. 5.9% of 310,000 active
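Read-out is firefly luciferase luminescence from an integrated reporter in P. falciparum, so falling signal marks reduced parasite growth. Infected erythrocytes were at 2% hematocrit and 0.1% parasitemia (final) in Albumax-supplemented RPMI 1640.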
Shiga toxin inh = A qHTS for Small Molecule Inhibitors of Shiga Toxin | inhibition, % at 38.7 µM | Vero cells, Shiga toxin protein synthesis inhibition reporter | AID 2315, 2010 | 9.2% of 290,000 active; in the data active = inhibition mostly above about 28%, no sharp cut-off; inactive = mostly below about 43%
Pf growth 96h = Primary qHTS for delayed death inhibitors of the malarial parasite plastid, 96 hour incubation. AID 504834, 2011. P. falciparum luciferase reporter growth, 96 h. Potency, µM (titrated, usually from 28.7 µM), actives largely listed as inhibitors. 6.9% of 320,000 active
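Cell-based qHTS: luciferase-tagged P. falciparum in erythrocytes (2% hematocrit, 0.05% parasitemia final) incubated with compounds for 96 hours, 37 C, 5% CO2; luciferase detection reagent then added and luminescence measured.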
CHX counter = Cycloheximide Counterscreen for Small Molecule Inhibitors of Shiga Toxin. cell reporter, cycloheximide protein synthesis inhibition counterscreen. max response, %. 12% of 300,000 active; in the data active = max response mostly above about 13%, no sharp cut-off; inactive = mostly below about 14%; also: read at 38.3 µM for the half of the compounds with a filed dose
NS1 function inh = qHTS Assay for Inhibitors of Influenza NS1 Protein Function; Potency, µM (top dose mostly 46.1 µM); 0.4% of 270,000 active; AID 2326, 2010; calls by dose curve; also: actives are rising curves; nearly all actives have a fitted effect of over 50% in size
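A cell-based growth assay was used: compounds that relieve NS1-induced slow growth of budding yeast raise OD600. Assay medium was yeast nitrogen base with ammonium sulphate and -URA supplement, pH 6.0, with 2% galactose.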
Flu NS1 inh = Assay for Inhibitors of Influenza NS1 Protein Function: Hit Validation | activity change, negative = inhibition, % at 32.9 µM | 1,400 tested, under 10 active | AID 492980, 2010 | shares compounds with NS1 function inh | influenza NS1 function cell assay, 15-point titration; calls by dose curve
PR8 titer = Assay for Inhibitors of Influenza NS1 Protein Function: Influenza virus replication assay in MDCK cells infected with virus A/PR/8/34. 30% of 95 active. shares compounds with NS1 function inh. virus titer (log TCID50), log10 TCID50 at 5 µM. MDCK infected influenza A/PR/8/34, virus titer TCID50; hits give low values; call rule not given here
Large screens that a line does not name were inactive (follow-up assays come after a bar, where shown). Unless noted, calls follow the shape of the dose curve; as a rule, active = well fitted curve in the direction sought with a large enough effect; inconclusive = small, poorly fitted or top-dose-only effect, or another doubt; inactive = no such curve, though single readings can be large; an effect the other way counts as inactive or inconclusive.

CC[C@H]1OC(=O)[C@H](C)[C@@H](O[C@H]2C[C@@](C)(OC)[C@@H](O)[C@H](C)O2)[C@H](C)[C@@H](O[C@@H]2O[C@H](C)C[C@H](N(C)C)[C@H]2O)[C@](C)(O)C[C@@H](C)C(=O)[C@H](C)[C@@H](O)[C@]1(C)O	Pf growth 96h inconclusive
CC(C)(C)C(=O)Nc1ccc(C(=O)N/N=C/c2ccccc2OC(=O)c2ccc(Cl)cc2)cc1	Pf growth 48h inconclusive, Pf growth 96h inconclusive, NS1 function inh 10µM | Flu NS1 inh inactive
Cc1ccccc1C1C2=C(Nc3[nH]n(-c4ccccc4)c(=O)c31)c1ccccc1C2=O (stereo unspecified)	Pf growth 48h inconclusive, Pf growth 96h inconclusive, NS1 function inh 11.2µM | Flu NS1 inh inactive
COC(=O)c1c(NC(=S)Nc2cc(OC)c(Cl)cc2OC)sc2c1CCCCC2	NS1 function inh 11µM | Flu NS1 inh inactive | PR8 titer inactive
CCC(C)NC(=O)COC(=O)Cc1sc(N)nc1-c1ccc(C)cc1 (stereo unspecified)	NS1 function inh 1.12µM | Flu NS1 inh inactive
Cc1ccnc(OC(C(=O)O)C(OCc2ccccc2)(c2ccccc2)c2ccc(C(F)(F)F)cc2)n1 (stereo unspecified)	Pf growth 96h inconclusive, NS1 function inh inconclusive | Flu NS1 inh inactive
NC(Cc1c[nH]c2ccccc12)C(=O)NCc1ccccc1 (stereo unspecified)	NS1 function inh inconclusive | Flu NS1 inh inactive
COc1cccc(O)c1CN1CCC(Oc2ccc(C(=O)NCc3ccccn3)cc2)CC1	Pf growth 48h inconclusive, Pf growth 96h inconclusive
O=C(Nc1ccc2nn(-c3ccccc3)nc2c1)c1ccc2c(c1)OCO2	none
COC(=O)C1C2C=CC3(CN(C(C)c4ccc(OC)cc4)C(=O)C13)O2 (stereo unspecified)	Pf growth 48h inconclusive
CC(=O)c1ccc(NC(=O)C(C)OC(=O)c2ccc(NS(=O)(=O)c3ccc(F)c(F)c3)cc2)cc1 (stereo unspecified)	Pf growth 96h inconclusive, NS1 function inh 11µM | Flu NS1 inh inactive
COc1cc(/C=C2/C(=O)NC(=O)N(c3ccccc3)C2=O)ccc1O	Pf growth 96h inconclusive, NS1 function inh inconclusive | Flu NS1 inh inactive
N=c1c(C(=O)NCc2ccco2)cc2c(=O)n3ccccc3nc2n1Cc1ccc(Cl)cc1	Pf growth 48h 10µM, Pf growth 96h 2.3µM, NS1 function inh 7.9µM | Flu NS1 inh inactive
O=C(O)c1c(-c2c3ccc(=O)cc-3oc3cc(O)ccc23)cc2ccccc2c1-c1ccccc1	none (no result: Giardia FBPA inh, Pf growth 48h, Shiga toxin inh, Pf growth 96h, CHX counter)
N#C/C(=C(/O)CSc1nnc(Cc2cccs2)n1C1CCCCC1)c1nc2ccccc2[nH]1	Giardia FBPA inh inconclusive, Pf growth 48h 6.6µM, NS1 function inh 18µM | Flu NS1 inh inactive
COc1cccc(N(CC(=O)NCc2ccco2)C(=O)CCC(=O)Nc2nccs2)c1	Pf growth 48h inconclusive, Pf growth 96h inconclusive
C=CCn1c(-c2oc3nc(-c4ccccc4)cc(-c4ccccc4)c3c2N)n[nH]c1=S	Pf growth 48h inconclusive, Pf growth 96h inconclusive, NS1 function inh 1.1µM | Flu NS1 inh inactive
O=C(Nc1nc(-c2ccco2)c(-c2ccco2)s1)C1CC(=O)N(c2ccc3c(c2)OCCO3)C1 (stereo unspecified)	Giardia FBPA inh inconclusive, NS1 function inh 10µM | Flu NS1 inh inactive
O=C(CN1CCCCCC1=O)OCc1ncc(-c2ccccc2)o1	NS1 function inh 0.447µM | Flu NS1 inh inactive | PR8 titer inactive
O=C(O)CSc1nnc(COc2ccccc2)n1-c1ccccc1	none
Cc1ccc(OCC(=O)Nc2nc(-c3ccccn3)cs2)c(C)c1	Pf growth 96h inconclusive (no result: Giardia FBPA inh, Shiga toxin inh, CHX counter, NS1 function inh)
COc1cc2nc(CN(C)Cc3nc4ccccc4c(=O)[nH]3)[nH]c(=O)c2cc1OC	Giardia FBPA inh inconclusive, Pf growth 48h inconclusive (no result: Pf growth 96h)
COc1cc(/C=N\Nc2nc3ccccc3[nH]2)cc(OC)c1OC	Pf growth 48h 0.165µM, Pf growth 96h inconclusive, CHX counter 33.9, NS1 function inh 2.82µM | Flu NS1 inh inactive
Cc1oc(-c2ccccc2)cc1C(=O)Nc1ccccc1	none
O=C(Cc1cccc2ccccc12)N/N=C/c1ccc(Sc2nc3ccccc3s2)o1	Pf growth 48h inconclusive, Pf growth 96h inconclusive, NS1 function inh 10µM | Flu NS1 inh inactive
Cc1ccc(/C=N/NC(=O)c2cc3c(ccc4ccccc43)o2)o1	none
CCCC(=O)Nc1ccc2c(c1)C(=O)NC2=O	none
COc1ccc(N(CC(=O)NCCSC2CCCCC2)S(=O)(=O)c2ccccc2)c(OC)c1	Pf growth 48h inconclusive, NS1 function inh 3.98µM (no result: Giardia FBPA inh) | Flu NS1 inh inactive
O=C(C[n+]1cc2ccccc2c2ccccc21)c1ccccc1	NS1 function inh inconclusive (no result: Pf growth 96h) | Flu NS1 inh inactive
CCOC(=O)CCC(NC(=O)c1ccc(NCN2C(=O)CCC2=O)cc1)C(=O)OCC (stereo unspecified)	none
Cc1ccccc1OCC(=O)NCC(c1ccco1)N1CCCCC1 (stereo unspecified)	Pf growth 96h inconclusive
CCN(CC)c1nc(N)n(CCSC(=S)N(C)C)c(=O)n1	Pf growth 96h inconclusive, NS1 function inh inconclusive | Flu NS1 inh inactive
COc1ccc(CCNC(=O)C2CC(=O)N(CCc3ccc(C)cc3)C2)cc1OC (stereo unspecified)	none (no result: NS1 function inh)
O=C1OCCN1C(=O)[C@H]1[C@H](c2ccc([N+](=O)[O-])cc2)C(c2cccc(Cl)c2)=NN1c1ccccc1	Pf growth 96h inconclusive, NS1 function inh 22µM | Flu NS1 inh inactive
CCc1cc2c(=O)n(Cc3ccco3)c(SCC(=O)N3CCCc4ccccc43)nc2s1	Pf growth 48h 9.3µM, CHX counter 19, NS1 function inh 7.1µM | Flu NS1 inh inactive
CN(N=O)c1ccc(O)c(O)c1	Giardia FBPA inh inconclusive, NS1 function inh 5µM (no result: Pf growth 48h, Shiga toxin inh, Pf growth 96h, CHX counter) | Flu NS1 inh inactive
COCCn1nnnc1C(c1cc2ccc(OC)cc2[nH]c1=O)N1CCN(C2CCCCC2)CC1 (stereo unspecified)	Pf growth 48h inconclusive, Pf growth 96h inconclusive, NS1 function inh 4.47µM | Flu NS1 inh inactive | PR8 titer 7.5
Cc1cccc(OCC(=O)NCCN2CCOCC2)c1	Pf growth 48h inconclusive, NS1 function inh 1.8µM | Flu NS1 inh inactive
COc1cc(C(=O)NCc2ccc(S(N)(=O)=O)cc2)ccc1OCC(=O)Nc1cccc(C(F)(F)F)c1	none (no result: Giardia FBPA inh, Shiga toxin inh, CHX counter, NS1 function inh)
N#C[C@H](C(=O)O)C(c1c(Cl)cccc1Cl)[C@H](C#N)C(=O)O	none (no result: Giardia FBPA inh, Pf growth 48h, Shiga toxin inh, Pf growth 96h, CHX counter)
Cc1ccc(N=Cc2c(O)ccc3ccccc23)cc1F	Giardia FBPA inh inconclusive, Pf growth 96h inconclusive, NS1 function inh inconclusive
CCOc1ccc(CCNC(=O)C2CCCN(S(=O)(=O)c3c(C)n[nH]c3C)C2)cc1OCC (stereo unspecified)	Pf growth 48h 8.28µM, NS1 function inh 2.51µM | Flu NS1 inh inactive
